# Compound activity: PubChem BioAssay, National Center for Advancing Translational Sciences (NCATS)
# Sampled rows, rich in hits. Any-hit rate of the full collection: about 6.3%.
# TGFb inhibitor = qHTS for Inhibitors of TGF-b; HepG2 CAGA-GFP TGF-b/SMAD3 reporter, GFP fluorescence, 18 h; TGF-beta stimulated, 500 pg/mL final; Potency, µM (doses to about 46.1 µM), actives largely listed as inhibitors; actives 1.2% (n = 410,000); AID 588855, 2011; also: nearly all actives have a fitted effect of over 65% in size
#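 HEPG2 CAGA-GFP reporter cells (1000/well, DMEM with 1% FBS) received compounds, then recombinant TGF-beta at 500 pg/mL final for 18 hours at 37 degrees C. Per-cell GFP summed per well was normalised to unstimulated and stimulated DMSO controls before curve fitting.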
# Gal4-VP16 FLuc = VP16 counterscreen qHTS for inhibitors of ROR gamma transcriptional activity; Drosophila S2 Gal4-VP16 UAS-luciferase, luminescence, 20 h; Potency, µM (series often up to 53.6 µM), hits mostly inhibitors; actives 3.5% (n = 310,000);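 also: Gal4-VP16 expression switched on by copper sulfate through the metallothionein promoter; nearly all actives have a fitted effect of over 50% in size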
# ATXN2 expr inh = Primary qHTS for Inhibitors of ATXN expression | HEK-293 ATXN2-luciferase reporter, luminescence, 24 h | Potency, µM (series often up to 57 µM), usual class: inhibitors | actives 0.72% (n = 360,000); also: nearly all actives have a fitted effect of over 55% in size
#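 qHTS (up to 57 uM final) was run with 24 h compound exposure of reporter cells at 37 °C. Each well was multiplexed: SteadyGlo luminescence measured ATXN2-luciferase expression after a fluorogenic Gly-Phe-AFC viability readout (25 uM final).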
# HepG2 tox = qHTS for Inhibitors of TGF-b: Cytotox Counterscreen. HepG2 CAGA-GFP viability, ATP luminescence, 18 h. Potency, µM (doses to about 46.1 µM), usual class: cytotoxic. actives 0.76% (n = 410,000). AID 588856, 2011
#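 CellTiter-Glo luminescence gave cytotoxicity after 18 hours at 37 degrees C. The cells were HepG2 CAGA-GFP in 1% FBS DMEM, stimulated with 500 pg/mL TGF-beta after compound addition. %Activity was normalised to no-cell wells (complete cell-killing) and DMSO (no toxicity), and curves were fitted and classified.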
# ATXN viability = Viability Counterscreen for Primary qHTS for Inhibitors of ATXN expression. S2 cells (HEK-293 line with an ATXN2-luciferase reporter) viability, CellTiter-Fluor protease fluorescence, 24 h. Potency, µM (titrated, usually from 56.7 µM), usual class: cytotoxic. actives 0.49% (n = 400,000). AID 651635, 2014; also: nearly all actives have a fitted effect of over 40% in size
# RORg inh = qHTS for inhibitors of ROR gamma transcriptional activity; AID 2551, 2010; Drosophila S2 Gal4-RORgamma UAS-luciferase reporter, 20 h; Nuclear receptor ROR-gamma (Mus musculus), P51450; actives 5.4% (n = 310,000); Potency, µM (series often up to 53.6 µM), most hits filed as inhibitors; also: nearly all actives have a fitted effect of over 60% in size
# Target sequence (P51450 whole entry, looked up, the tested form may be a part): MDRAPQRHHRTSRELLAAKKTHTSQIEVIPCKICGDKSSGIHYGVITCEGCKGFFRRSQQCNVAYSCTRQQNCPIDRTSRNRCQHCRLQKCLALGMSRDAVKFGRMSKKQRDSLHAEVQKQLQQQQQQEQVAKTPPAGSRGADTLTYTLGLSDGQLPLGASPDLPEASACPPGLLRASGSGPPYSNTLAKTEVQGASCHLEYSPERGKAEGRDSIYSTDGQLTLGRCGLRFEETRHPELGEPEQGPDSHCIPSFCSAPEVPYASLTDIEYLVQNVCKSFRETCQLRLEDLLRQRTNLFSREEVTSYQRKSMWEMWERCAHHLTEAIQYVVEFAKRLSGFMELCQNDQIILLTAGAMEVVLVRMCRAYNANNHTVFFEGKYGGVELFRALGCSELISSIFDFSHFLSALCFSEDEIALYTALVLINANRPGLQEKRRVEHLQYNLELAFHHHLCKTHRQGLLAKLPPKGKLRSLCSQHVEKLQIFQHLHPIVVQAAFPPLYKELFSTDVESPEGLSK
#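 Compounds are pin-transferred onto Drosophila Schneider cells expressing a copper-inducible Gal4–ROR gamma transactivation domain fusion. After 1 hr, copper sulfate is added to 700 uM final; luciferase is read 20 hr later.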
# A number is an active result; i = inactive; ? = inconclusive; nt = no result given; ! = repeats disagree; [ ] = dose if it differs, or a comment. Calls follow the shape of the dose curve; as a rule, active = well fitted curve in the direction sought with a large enough effect; inconclusive = small, poorly fitted or top-dose-only effect, or another doubt; inactive = no such curve, though single readings can be large; an effect the other way counts as inactive or inconclusive.
SMILES,TGFb inhibitor,Gal4-VP16 FLuc,ATXN2 expr inh,HepG2 tox,ATXN viability,RORg inh
COc1ccc(/C(C)=N/Nc2nc3ccccc3nc2C)cc1OC,i,?,i,i,?,4.47µM
CC(c1ccco1)N(C(=O)COc1ccc(Cl)cc1)c1ccccn1 (stereo not drawn),i,i,i,i,i,i
COCc1c(C(=O)N2CCN(c3ccccc3O)CC2)cnn1-c1nccc(-c2cccs2)n1,nt,nt,nt,nt,i,nt
COc1cc(N(C)C)ccc1C=c1c2ccccc2n2c1cc(-c1ccccc1)[n+]2C,3.55µM,nt,11.9µM,i,11.9µM,nt
COc1cccc(-c2cnc3c(NC=O)cc(-c4ccccc4)cn23)c1,8.91µM,nt,i,i,i,nt
Clc1cccc(N2CCN(c3nnnn3-c3ccccc3)CC2)c1,i,i,i,i,i,i
O=C(N/N=C/c1ccc(-c2ccc([N+](=O)[O-])cc2)o1)[C@H]1C[C@@H]1c1ccccc1,i,i,i,i,i,i
Cc1ccc(Cn2nc(C)c(NC(=O)CSc3nc4c(c(C(F)(F)F)n3)CCc3ccccc3-4)c2C)cc1,i,i,?,i,nt,i
COc1cccc(OC)c1C(=O)NC(=S)Nc1ccc2c(c1)OCCO2,i,i,i[11.3 µM],i,i,12.6µM
O=C(c1cnc(N2CCCCC2)c2ccccc12)N1CCN(c2ccc(Cl)cc2)CC1,?,nt,nt,i,nt,nt
Cc1ccc(C)c(-n2c(-c3ccc4c(c3)OCO4)n[nH]c2=S)c1,i,i,i,i,i,i
CC(=O)Nc1ccc(S(=O)(=O)N2CCCCC2c2cccnc2)cc1 (stereo not drawn),i,i,i,i,i,i
CCOc1ccc(NC(=S)NN(C)C(=S)Nc2ccc(OCC)cc2)cc1,?,?,i,i,i,7.94µM
CC(C)(C)OC(=O)NCCCCCc1cn([C@@H](CO)C(=O)NCCCCCCCCCCC(=O)N2CCN(C(=O)OC(C)(C)C)CC2)nn1,?,nt,15.8µM,i,11.2µM,nt
CCSC1=NC2(CCN(C(=O)NC3CCCCC3)CC2)N=C1c1ccc(C)cc1,i,nt,i,i,i,nt
CCCCC1=NN(C(=O)c2ccco2)C(O)(C(F)(F)F)C1 (stereo not drawn),i,18µM,i,i,i,6.3µM
O=C(O)c1cc2cccc([N+](=O)[O-])c2[nH]1,i,nt,nt,i,nt,nt
CC(=O)NC(c1cccc([N+](=O)[O-])c1)c1ccc2cccnc2c1O (stereo not drawn),?,2µM,3.2µM,i,?,1.4µM
NS(=O)(=O)c1ccc(N/N=C/c2cn(-c3ccccc3)nc2-c2ccccc2)c([N+](=O)[O-])c1,5.6µM,i,nt,6.3µM,11µM,i
Cc1nc([N+](=O)[O-])c(Br)n1CC(=O)c1ccc(F)cc1,i,i[10 µM],i,i,i,7.94µM
O=C(COCc1cc(-c2ccc(F)cc2)on1)Nc1cccc(Cl)c1Cl,i,nt,nt,i,nt,nt
Fc1ccccc1NC(=S)NN(Cc1ccccc1)c1ccccc1,i,10µM,i,i,i,4.5µM
Cc1cc(SCC(N)=O)nc(SCC(=O)c2ccccc2)n1,i,nt,i,i,?,i[0.365 µM]
CCn1cc(C(=O)NCc2ccccc2)c(=O)c2cc(F)c(N3CCN(C(=O)c4ccco4)CC3)cc21,20µM,i,?,i,i,i
O=C(/C=C\c1ccco1)NC(=S)Nc1ccccc1O,i,?,i,i,i,22µM
SMILES,TGFb inhibitor,Gal4-VP16 FLuc,ATXN2 expr inh,HepG2 tox,ATXN viability,RORg inh
CSc1cnn(-c2ccccc2)c(=O)c1SC,i,i,i,i,i,i
COc1ccc(CNc2nc3ccccc3n2CCN2CCCCC2)cc1,i,i,?,i,i,16µM
O=C(NOCC1CC1)c1ccc(F)c(F)c1Nc1ccc(I)cc1Cl,nt,nt,31µM,nt,?,nt
C[C@H]1CN([C@@H](C)CO)C(=O)Cc2cc(NS(C)(=O)=O)ccc2O[C@@H]1CN(C)Cc1ccc(Cl)c(Cl)c1,11.2µM,nt,i,i,?,nt
COc1n[nH]c(C(=O)Nc2cc(Cl)ccc2Cl)c1[N+](=O)[O-],i,?,nt,i,i,?
Cc1ccc(C(=O)N(Cc2ccc3c(c2)OCO3)Cc2nc3ccccc3c(=O)[nH]2)cc1,i,i,i,i,i,?
COc1ccc(-c2nc3cnc(OC)nc3n(C3CC3)c2=O)cc1,nt,i,nt,nt,nt,i
O=C(Nc1nnc(-c2ccc3c(c2)CCCC3)o1)c1ccccc1Cl,?,0.79µM,?,i,?,1.3µM
COC(=O)C/C=C\[C@@H](C)[C@@H](/C=N\O[C@@H](C)CN1CCCCc2nc(C)c(C)cc21)OC,nt,i[10 µM],nt,nt,nt,i[10 µM]
O=C(CSc1nc2c(cnn2-c2ccc(F)cc2)c(=O)[nH]1)Nc1ccccc1C(F)(F)F,i,nt,i,i,i,nt
CCOc1ccc(-n2nc3ccc(N)cc3n2)cc1,i,i,nt,i,i,i
Cn1c(CNc2nc3ccccc3n2CCN2CCCCC2)nc2ccccc21,i,i,i,i,i,16µM
CCN1C[C@@H]2[C@@H]3C(=O)N(Cc4ccccc4)C(=O)[C@@H]3[C@](CC)(C1=O)N2C(=O)c1ccc(C(C)(C)C)cc1,i,nt,i,i,i,nt
O=C(NN=C1CCCC1)c1ccccc1O,i,?,i,i,i,?
COc1ccccc1-c1cc2nc(-c3ccccc3)cc(N3CCN(C(=O)c4ccco4)CC3)n2n1,i,nt,13µM,i,?,nt
O=C(O)c1ccc(COc2ccccc2Cl)cc1,i,i,i,i,i,i
Cc1ccc(C)c(S(=O)(=O)Nc2cc(SCC(=O)O)c(O)c3ccccc23)c1,i,14µM,?,i,28µM,i[10 µM]
OC1CC2CCC(C1)N2CCCN1c2ccccc2Sc2ccc(Cl)cc21 (stereo not drawn),?,nt,11.2µM,22.4µM,15.8µM,nt
O=C(NC(=S)Nc1ccccc1N1CCCCC1)c1ccco1,11.2µM,3.98µM,i,i,i,3.16µM
CC(=O)Nc1ccc(S(=O)(=O)NCCC(=O)NCCCc2ccccc2)cc1,i,nt,i,i,i,nt
COc1ccc(C(=O)N/N=C/C(Br)=C/c2ccccc2)cc1,i,15.8µM,i,i,i,3.55µM
Cn1cnc([N+](=O)[O-])c1Oc1ccccc1,i,i,i,i,i,i
Cc1ccc(NC(=O)CN2CCN(c3ccccc3F)CC2)cc1F,i,nt,i,i,i,nt
c1ccc2c(c1)OCCc1c-2[nH]c2ccccc12,i,i,i,i,i,i
COc1ccc(C(=O)NC(=S)Nc2ccc(N3CCOCC3)cc2)cc1Cl,i,7.9µM,i,i,i,4.5µM
